Screening data from PubChem.
GAA850 FXN act: increases GAA850 frataxin promoter reporter activity. HEK293 lucGAA850 FXN promoter luciferase reporter, 24 h; percent of 10 µM SAHA response. activation, % at 6 µM. 360,000 tested, 0.56% active;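 active = activation above the average of all compounds screened plus 3 SD, cutoff fixed separately per campaign, cut at about 7.5% in these data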;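 note: 0% = DMSO wells and 100% = 10 µM SAHA wells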
HSF1 inhib: HSF1 inhibition | NIH3T3-HGL HSE-luciferase, MG132-induced, luminescence 8 h; hits give low values | activity change, negative = inhibition, % at 7.5 µM (by protocol) | 300,000 tested, 0.77% active;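 active = more than half of replicate wells show activity change below -50%, luminescence cut by over half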;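 note: luciferase reports HSF-1 transcriptional activity via heat shock element; 0% = median of DMSO wells and -100% = zero luminescence signal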
AI-2 QS modul: modulators of Vibrio harveyi AI-2 quorum sensing system | Vibrio harveyi JMH597 AI-2 luminescence/OD600 ratio, 9 h; hits give low values; strain lacks LuxN and CqsS sensors; 0 = neutral-control median | activity change, % at 7.5 µM | 300,000 tested, 0.4% active; in the data active = activity change below about -75%, passing the limit was not always enough;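 note: luminescence divided by OD600 gain over 9 h not by final OD600 alone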
HSP90 inh: HSP90 refolding inhibition in rabbit reticulocyte lysate; luciferase refolding luminescence, 3 h; inhibition, % at 5.6 µM; 290,000 tested, 0.91% active;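 active = inhibition above the screen-wide mean plus 3 SD, computed separately per campaign, cut at about 16% in these data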;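 note: 0% = DMSO wells and 100% = 60 µM geldanamycin wells; inhibitors lower the luminescence because luciferase stays unfolded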
SMARCA2 activ: SMARCA2 function activation, primary screen | AID 652017 | activation, % at 9.1 µM | 370,000 tested, 1% active | MG213 cells, MMTV-luciferase reporter, dexamethasone, overnight; in the data active = activation above about 7.8%;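 note: 0% = vehicle wells and 100% = reference activator wells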
PG9 binder: binds the HIV-1 gp120 antibody PG9. TR-FRET gp120-PG9 antibody binding. inhibition, % at 6.7 µM. 360,000 tested, 0.43% active. AID 624416; in the data active = inhibition above about 8.5%
PG9 binder conf: PG9 antibody binding, confirmed; TR-FRET PG9 antibody binding, biochemical; inhibition, % at 6.7 µM; shares compounds with PG9 binder; 1,500 tested, 90% active; AID 651571; in the data active = inhibition above about 9%
PGV04 Ab binding: counter-screen for PG9 binders: binding control antibody PGV04; shares compounds with PG9 binder; TR-FRET PGV04 antibody-gp120 binding, biochemical; inhibition, % at 6.7 µM; 1,500 tested, 95% active; AID 651604; in the data active = inhibition above about 9.5%
SMARCA2 conf: confirmation of SMARCA2 (BRM) function activators. shares compounds with SMARCA2 activ. MG213 cells, MMTV-luciferase with dexamethasone, luminescence, overnight; MG213 cells expressing E1A, Rb sequestered; DMSO wells 0%, reference activator 100%. activation, % at 9.1 µM. 3,500 tested, 30% active. AID 652260;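 active = activation above its plate's cutoff, the mean activation of tested wells plus 3 SD, cut at about 7.9% in these data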
GAL4-VP16 Luc: counter-screen for SMARCA2 activators: GAL4-VP16 luciferase reporter activation. shares compounds with SMARCA2 activ. HEK293 GAL4-VP16 pG5luc reporter, luciferase luminescence; scaled: DMSO wells 0%, SAHA wells 100%. activation, % at 9.1 µM. 3,500 tested, 41% active. AID 686939;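 active = activation above the solvent-only control well mean plus 3 SD, averaged across control plates, cut at about 5.2% in these data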
* marks the source's active call; other numbers are inactive results; nt = not tested or not shown. In the library only some 3.4% were active in any assay of this set; here they are far more common.

SMILES	GAA850 FXN act	HSF1 inhib	AI-2 QS modul	HSP90 inh	SMARCA2 activ	PG9 binder	SMARCA2 conf	GAL4-VP16 Luc	others
CCn1c(O)c(C=Nc2ccc(S(N)(=O)=O)cc2)c(=O)[nH]c1=S	1	10	25	2	0	25*	nt	nt	PG9 binder conf=92*;PGV04 Ab binding=92*
CCCCn1c(=O)c(C(=O)Nc2ccccc2S(N)(=O)=O)c(O)c2ccccc21	0	-5	28	-5	0	0	nt	nt
O=c1[nH]c2ccccc2n1C1CCN(C(c2ccccc2OC(F)(F)F)c2nnnn2Cc2ccccc2)CC1 (configuration not stated)	nt	nt	nt	nt	-5	1	nt	nt
S=P1(Oc2ccccc2)Nc2ccccc2N1	1	nt	nt	nt	12*	-2	5	3
CCCCCP(=O)(O)c1ccccc1	1	4	22	2	-1	-1	nt	nt
Nc1c(C(=O)NCc2ccco2)c2nc3ccccc3nc2n1CCN1CCCCC1	-1	35	12	8	8.8*	-1	4	-1
CCn1c(O)c(C=Nc2ccc(S(N)(=O)=O)cc2)c(=O)n(CC)c1=S	1	11	54	1	-6	54*	nt	nt	PG9 binder conf=69*;PGV04 Ab binding=86*
O=C(CNCc1c(F)cccc1F)N1CCC2(CC1)OCCO2	nt	nt	nt	nt	8.6*	nt	16*	3
CCOC(=O)c1cccc(C2=C(CNC(=O)c3nccs3)[C@H]3CC[C@@H](C2)N3Cc2ccccc2)c1	-4	nt	nt	nt	-4	-1	nt	nt
O=C(CNS(=O)(=O)c1cccs1)N1CCC2(CC1)OCCO2	1	-1	8	-2	4	-2	nt	nt
CCCOC(=O)COc1cc(C)cc2oc(=O)c3c(c12)CCC3	-1	8	16	-1	2	9.9*	nt	nt	PG9 binder conf=23*;PGV04 Ab binding=30*
NS(=O)(=O)c1ccc(N=Cc2c(O)n(C3CCCCC3)c(=O)n(C3CCCCC3)c2=O)cc1	0	0	60	-1	-1	0	nt	nt
CC(NC(=O)OCc1ccccc1)P(=O)(Oc1ccccc1)Oc1ccccc1 (configuration not stated)	nt	nt	nt	nt	-1	nt	nt	nt
C=CCNC(=S)Nc1ccc(OC(=O)Nc2ccc(Cl)c(Cl)c2)cc1	4	nt	nt	-1	-1	-2	nt	nt
CN1C(=O)CN=C(c2ccccc2)c2cc([N+](=O)[O-])ccc21	nt	nt	nt	0	nt	nt	nt	nt
COc1cccc(CNCCc2c[nH]c3ccccc23)c1OC	-2	-10	-15	-2	0	-1	nt	nt
CC(Cc1ccccc1)/[N+]([O-])=C\c1ccc(C(F)(F)F)cc1 (configuration not stated)	3	7	5	nt	9.2*	-1	11*	6.3*
COC(=O)C1=C(C(=O)OC)SC2(S1)C(C(=O)OC)=C(C(=O)OC)Sc1c2ssc1=O	-11	nt	nt	nt	62*	0	-10	8.4*
O=C1NC(=O)C(=Cc2c(Cl)cccc2Cl)C(=O)N1	4	nt	nt	nt	-2	0	nt	nt
CCCCCCC(C)(C)c1ccc([C@@H]2C[C@H](O)CC[C@H]2CCCO)c(O)c1	3	nt	nt	nt	1	1	nt	nt
O=C(Nc1ccc(Cl)c(Cl)c1)c1ccco1	4	10	10	-2	8.2*	-1	3	9.2*
COc1cc2c(cc1OC)CN(c1ccc([N+](=O)[O-])c(C(F)(F)F)c1)CC2	3	92	6	2	-5	0	nt	nt
Cc1cc(NC(=O)CCl)no1	1	-4	1	2	8.9*	-1	1	0
CCn1c(O)c(C=NCc2ccccc2)c(=O)[nH]c1=S	3	-1	6	-4	-1	11*	nt	nt	PG9 binder conf=28*;PGV04 Ab binding=37*
CCCCCn1c(=O)c(C(=O)Nc2ccccc2S(N)(=O)=O)c(O)c2ccccc21	1	7	47	1	-3	69*	nt	nt	PG9 binder conf=79*;PGV04 Ab binding=83*
SMILES	GAA850 FXN act	HSF1 inhib	AI-2 QS modul	HSP90 inh	SMARCA2 activ	PG9 binder	SMARCA2 conf	GAL4-VP16 Luc	others
CCC(C)(O)C(=O)OC1C(=O)OC2CC3C(C)=CC(O)C(O)C3(C)C3C4(O)OCC23C1C(C)C4O (configuration not stated)	-9	nt	nt	nt	-1	0	nt	nt
Cc1c(OC(=O)N(C)C)ccc2c1O/C(=C\c1ccco1)C2=O	1	24	4	8	8.2*	-4	4	5.9*
COc1ccc(C(=O)C2CCCN(CCc3ccccc3)C2)cc1OC (configuration not stated)	2	nt	nt	nt	-1	0	nt	nt
Cn1cc(/C=C2\C(=O)NC(=O)N(c3ccccc3)C2=O)c2ccccc21	2	-2	-5	2	-3	11*	nt	nt	PG9 binder conf=7;PGV04 Ab binding=20*
C=C1C(=O)OC2C1CCC(C)C1(O)C=CC(=O)C21C (configuration not stated)	-13	nt	nt	nt	8.4*	3	15*	2
O=[N+]([O-])c1ccc(N(CCO)CCO)c2c1no[n+]2[O-]	-9	nt	nt	nt	15*	-5	13*	1
C=C1C(=O)C(C)=C2C(=O)N3Cc4[nH]c5ccccc5c4CC3(C(=O)OC)C12 (configuration not stated)	nt	nt	nt	nt	9.2*	nt	7	3
N#Cc1c(Br)n(C2OC(CO)C(O)C2O)c2ncnc(N)c12 (configuration not stated)	0	nt	nt	nt	63*	0	52*	-1
CN1CCN(c2ccc(NC(=O)Oc3ccccc3)cc2)CC1	1	-9	11	1	3	-3	nt	nt
Cc1ccccc1-[n+]1c(-c2ccccc2)cc(-c2ccccc2)cc1-c1ccccc1	-8	-5	0	nt	-9	-2	nt	nt
Cc1ccc2c(c1)Oc1ccccc1N=C2	2	nt	nt	nt	-2	-1	nt	nt
CN(C)C(=O)Oc1ccc(OC(=O)c2ccccc2)cc1	2	19	23	0	11*	0	8.2*	-1
CS(=O)(=O)c1ccc(C2=C(CNC(=O)c3cccnc3)[C@H]3CC[C@@H](C2)N3Cc2ccccc2)cc1	0	nt	nt	nt	13*	-2	-3	0
COC(=O)C1=C(c2cccc(OCc3ccccc3)c2)C[C@@H]2CC[C@H]1N2C(=O)NCCc1ccc(F)cc1	-3	nt	nt	nt	-1	-2	nt	nt
CC(=O)O[C@H]1C[C@@H]2OC3C=C(C)CCC3(C)[C@@]1(C)[C@@]21CO1 (some centres not stated)	-15	nt	nt	nt	-8	-2	nt	nt
